Screens: PubChem BioAssay, National Center for Advancing Translational Sciences (NCATS)
HCV inh – inhibitors of hepatitis C virus infection; Potency, µM (titrated, usually from 41.8 µM), most hits filed as inhibitors; AID 651820; hit rate 3.4% among 340,000; Huh7.5.1 HCVcc-Cre infection, luciferase reporter, 44 h; active = well fitted inhibition curve with a large enough effect; inconclusive = small, poorly fitted or top-dose-only effect, or another doubt; inactive = no such curve, though single readings can be large or run the other way
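A cell-based infection assay in which seeded cells (1,000 per well) receive test compound after 4 h, are inoculated with HCVcc-Cre at approximately 0.5 moi, and are incubated 44 h before luminescence detection.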
FMDV inh – blocks foot and mouth disease virus; hit rate 1.2% among 410,000; Potency, µM (series often up to 57.9 µM), actives largely listed as inhibitors; AID 1159524; FMDV antiviral cell-based qHTS; calls by dose curve; tested in HEK293T cells; note: read-out not given here; nearly all actives have a fitted effect of over 45% in size
LASV entry inh – inhibitors of Lassa virus binding or cell entry | Potency, µM (doses to about 37.9 µM), actives largely listed as inhibitors | hit rate 1.2% among 300,000 | Lassa virus pseudotype entry inhibition, cell reporter; calls by dose curve; tested in HEK293 cells; note: nearly all actives have a fitted effect of over 50% in size
SARS PLpro yeast – inhibitors of SARS-CoV papain-like protease in yeast | S. cerevisiae expressing SARS-CoV PLpro, growth rescue | Potency, µM (titrated, usually from 32.9 µM), hits mostly activators | hit rate 0.19% among 330,000 | AID 485353; calls by dose curve; note: nearly all actives have a fitted effect of over 55% in size
HCMV inh – human cytomegalovirus inhibition. HFF cells, HCMV-luciferase reporter, 72 h; hits give low values. hit rate 4.5% among 410,000. AID 1259415. activity change, negative = inhibition, % at 57.5 µM; in the data active = activity change below about -60%; inconclusive = no clear call, values can overlap the other calls; inactive = above about -39%
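Two-dose cell screen: HFF monolayers treated with compounds and infected with luciferase-expressing HCMV at 1 PFU/cell, 72 h at 37C, then lysed for luciferase measurement.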
MARV entry inh – inhibitors of Marburg virus binding or cell entry. AID 540276. Potency, µM (highest dose often 37.8 µM), usual class: inhibitors. Marburg virus pseudotyped entry inhibition, cell reporter. hit rate 1.8% among 300,000; calls by dose curve; tested in HEK293 cells
Numbers stand for hits. Most compounds without a hit are left out; they make up all but 8% or so of the library.

Cc1ccc2nc(Cl)c3cc(C(=O)NCCCN4CCCC4)sc3c2c1 was read as HCV inh 8.9µM, FMDV inh inactive, LASV entry inh inactive, SARS PLpro yeast inactive, HCMV inh inactive and MARV entry inh 10µM.
For COc1ccccc1N1CCN(/N=C/c2ccc([N+](=O)[O-])cc2)CC1 the results were HCV inh 11µM, FMDV inh inactive, SARS PLpro yeast inactive and HCMV inh inactive.
For CN(C)c1ccc(N2C(=NC(=O)CC3CCCCC3)SC3CS(=O)(=O)CC32)cc1 (centres undefined) the results were HCV inh inactive, FMDV inh inactive, SARS PLpro yeast inactive and HCMV inh inactive.
For O=C1c2oc3ccc(F)cc3c(=O)c2C(c2cccc([N+](=O)[O-])c2)N1CCCN1CCOCC1 (centres undefined) the results were FMDV inh inactive, LASV entry inh inactive, HCMV inh inactive and MARV entry inh inconclusive.
For O=C(O)c1cc(S(=O)(=O)Nc2ccc(OCc3ccccc3)cc2)ccc1Br the results were HCV inh inactive, FMDV inh inactive, LASV entry inh inactive, SARS PLpro yeast inactive, HCMV inh inactive and MARV entry inh inactive.
Screening CCc1ccc(-n2cc(-c3ccc(F)cc3)[n+]3c2SCCC3)cc1 returned HCV inh inconclusive, FMDV inh inactive, LASV entry inh inconclusive, SARS PLpro yeast inactive, HCMV inh -87 and MARV entry inh inconclusive.
For COC(=O)Nc1nc2ccc(C(=O)c3ccccc3)cc2[nH]1 the results were FMDV inh inactive.
Screening COC(=O)c1c(C)nn(-c2ccc(F)c(Cl)c2)c1-c1cc(C)on1 returned HCV inh 8.9µM, FMDV inh inconclusive, LASV entry inh inconclusive, SARS PLpro yeast inactive, HCMV inh inactive and MARV entry inh 4.5µM.
`CN(C)Cc1ccccc1Sc1cccc2ccccc12` gave HCV inh inconclusive, FMDV inh inconclusive, LASV entry inh 14.6µM, SARS PLpro yeast inactive, HCMV inh inactive and MARV entry inh 20.6µM.
CN[C@H]1CCc2cc(OC)c(OC)c(OC)c2-c2ccc(N(C)CC(OC)OC)c(=O)cc21 was read as HCV inh inactive, FMDV inh inactive, SARS PLpro yeast inactive and HCMV inh -73.8.
Screening CCOC(=O)c1ccc(NC(=S)N(CCN2CCCCCC2)Cc2cccs2)cc1 returned HCV inh inconclusive, FMDV inh inactive, LASV entry inh inconclusive, SARS PLpro yeast inactive, HCMV inh inconclusive and MARV entry inh 8.9µM.
Screening CC1Sc2ccc(S(=O)(=O)CCC(=O)N3CCN(c4ccccc4F)CC3)cc2NC1=O (centres undefined) returned HCV inh inconclusive, FMDV inh inconclusive, LASV entry inh inconclusive, SARS PLpro yeast inactive, HCMV inh -70 and MARV entry inh inconclusive.
COC(=O)C1=C(c2ccc(F)cc2F)C[C@@H]2CC[C@H]1N2C(=O)N1CCC(O)CC1 was read as HCV inh inactive, FMDV inh inactive, SARS PLpro yeast inactive and HCMV inh -62.
Screening O=C(Cn1c(-c2cccs2)cc2cc(F)ccc21)NCCc1ccc(Cl)cc1 returned FMDV inh inactive, LASV entry inh inactive, HCMV inh inactive and MARV entry inh inconclusive.
O=C(Nc1ccccc1)N1CCCN(c2ccc(C(F)(F)F)cn2)CC1 was read as HCV inh 11µM, FMDV inh inconclusive, SARS PLpro yeast inactive and HCMV inh -66.
Screening COc1cccc(Oc2nc(N)ncc2[N+](=O)[O-])c1 returned HCV inh inactive, FMDV inh inactive, LASV entry inh inactive, SARS PLpro yeast inactive, HCMV inh inactive and MARV entry inh inactive.
COc1cc(-c2cnc3c(NC=O)cc(-c4cccc(C(F)(F)F)c4)cn23)cc(OC)c1OC was read as FMDV inh 20µM and HCMV inh -67.
For CCCCC(=O)Nc1cc2nn(-c3ccc(OCC)cc3)nc2cc1C the results were FMDV inh inactive, LASV entry inh inconclusive, HCMV inh inactive and MARV entry inh inconclusive.
CC1CCC(NC(=O)Cn2c3c(c(-c4ccccc4Cl)cc2=O)CCC3)CC1 (centres undefined) was read as HCV inh 11.2µM, FMDV inh inconclusive, SARS PLpro yeast inactive and HCMV inh inactive.
Screening COc1cccc(NC(=O)COc2cccc3c2CCNC3=O)c1 returned HCV inh inactive, FMDV inh inactive, LASV entry inh inactive, SARS PLpro yeast inactive, HCMV inh inactive and MARV entry inh inactive.
For c1ccc(Sc2cccc3ccccc23)c(CNC2=NCCN2)c1 the results were HCV inh inconclusive, FMDV inh inconclusive, LASV entry inh inactive, SARS PLpro yeast inactive, HCMV inh -67.3 and MARV entry inh inactive.
Screening CC1Sc2ccc(S(=O)(=O)CCC(=O)N3CCN(c4ccccc4)CC3)cc2NC1=O (centres undefined) returned HCV inh inconclusive, FMDV inh inconclusive, LASV entry inh inconclusive, SARS PLpro yeast inactive, HCMV inh inconclusive and MARV entry inh inactive.
For CC(C)OC(=O)c1ccccc1C(=O)c1ccc(N)c([N+](=O)[O-])c1 the results were HCV inh inactive, FMDV inh inactive, LASV entry inh inactive, SARS PLpro yeast inactive, HCMV inh inactive and MARV entry inh inactive.
`Cc1cc(Cl)ccc1NC(=O)COC(=O)CCNS(=O)(=O)c1ccccc1` gave HCV inh inactive, FMDV inh inactive, SARS PLpro yeast inactive and HCMV inh inactive.
For Cc1cccc(NC(=O)CSc2nnc3scc(-c4ccccc4)n23)c1 the results were FMDV inh inactive, LASV entry inh inactive, HCMV inh inactive and MARV entry inh inactive.
`CNC(=O)C(=O)NCC1OCCN1S(=O)(=O)c1ccc([N+](=O)[O-])cc1` (centres undefined) gave HCV inh inactive, FMDV inh inactive, LASV entry inh inactive, SARS PLpro yeast inactive, HCMV inh inactive and MARV entry inh inconclusive.
`COc1ccc(NC(=O)c2oc3ccccc3c2C)cn1` gave HCV inh inactive, FMDV inh inactive, LASV entry inh inactive, SARS PLpro yeast inactive, HCMV inh inactive and MARV entry inh inactive.
For COc1ccc2[nH]c(C(=O)N/N=C/c3ccc(OC)c(O)c3)cc2c1 the results were HCV inh inactive, FMDV inh inactive, LASV entry inh 5.6µM, SARS PLpro yeast inactive, HCMV inh -74 and MARV entry inh inconclusive.
Screening Cc1ccc(-c2nc3c4ccccc4n(CC(=O)N4CCN(c5ccc(F)cc5)CC4)c(=O)n3n2)cc1 returned FMDV inh inactive, LASV entry inh inactive and HCMV inh inactive.
`O=c1cc(CN2CCN(c3ccc(F)cc3)CC2)c2cc3c(cc2o1)CCCC3` gave HCV inh inactive, FMDV inh inactive, LASV entry inh inactive, SARS PLpro yeast inactive, HCMV inh -62 and MARV entry inh inconclusive.
Screening CCC(CC)COC(=O)C(C#N)c1nc2ccccc2nc1N1CCN(CC)CC1 (centres undefined) returned HCV inh inconclusive, FMDV inh inconclusive, LASV entry inh inconclusive, SARS PLpro yeast inactive, HCMV inh inactive and MARV entry inh 5.2µM.
`O=S1(=O)CC(N2CC=CC2)CN1CCc1ccccc1` (centres undefined) gave LASV entry inh inactive.
`COc1ccc(/C=N/NC(=O)c2ccc(F)cc2)cc1CN1CCc2cc(OC)c(OC)cc2C1C` (centres undefined) gave HCV inh inconclusive, FMDV inh inactive, LASV entry inh inactive, SARS PLpro yeast inactive, HCMV inh inactive and MARV entry inh inconclusive.
Screening COC(=O)C1=C(c2ccc(F)cc2OCc2ccccc2)C[C@@H]2CC[C@H]1N2C(=O)NC(C)C returned HCV inh inconclusive, FMDV inh inactive, SARS PLpro yeast inactive and HCMV inh inactive.
For COc1cccc2c1cc1c(=O)n(CC(=O)NCc3ccc(N(C)C)cc3)nc(C)n12 the results were FMDV inh inactive, HCMV inh inactive and MARV entry inh inconclusive.
